From PubChem BioAssay
Calls of active or inactive are those of the source.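 Rule for the calls, unless noted: active = inhibition of the reporter signal at or above 50%; inactive = inhibition below 50%.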

Key:
[1] = inhibitors of TNFa-induced NFkB p65 translocation, primary screen, imaging, HUVEC, MLSMR starter and 10KST1 sets (AID 438;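 active = inhibition above 20% together with a positive visual image hit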;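 note: compound added about 3h40 before a 20 min TNFalpha stimulation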;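 for inhibition: signal is the nuclear over cytoplasmic p65 intensity ratio per well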); details: HUVEC TNFa-induced p65 nuclear translocation; cell count: measured here: nuclei count (cytotoxicity indicator), at 2.08 µM; inhibition: at 2 µM, stronger effect = higher value, 0% TNFa-plus-vehicle, 100% no-TNFa wells
[2] = inhibitors of mutant huntingtin aggregation, primary screen, imaging, exon1htt(103Q)mCFP cells, high-content imaging (AID 483;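 active = visual image review flags a hit and inhibition of aggregation exceeds 20%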;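 note: compound exposure lasted 3 days before fixation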;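 for nuclei count: percent of the per-plate median nuclei count of sample wells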); details: exon1htt(103Q)mCFP cell line, aggregate imaging, at 2 µM; inhibition of aggregation: stronger effect = higher value; nuclei count: measured here: cell count, toxicity
[3] = inhibitors of E-selectin induction by TNFa, primary screen, imaging, HUVEC, immunofluorescence, MLSMR starter and 10KST1 sets (AID 487;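 active = visually confirmed hit in the image check and inhibition above 20%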;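 for inhibition: signal is fraction of cell area covered by stained E-selectin grains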;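 for nuclei count: 100% = median nuclei count of all wells on the same plate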); details: HUVEC TNFalpha-induced E-selectin immunofluorescence imaging, at 2 µM; inhibition: stronger effect = higher value; nuclei count: measured here: cell number, toxicity
[4] = molecular target: Voltage-gated potassium channel subunit beta-2 (Rattus norvegicus) (UniProt P62483); experiment: KvBeta enzyme negative modulators, primary screen, biochemical, NADPH fluorescence (AID 622;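 active = fluorescence slope higher than the sample average by over 3 SD, cut at about -0.22 in these data, passing the limit was not always enough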;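 note: slope of raw intensity against log time taken from 70 to 1610 s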); details: recombinant KvBeta, 4-cyanobenzaldehyde reduction, at 10 µM, stronger effect = higher value
[5] = molecular target: Voltage-gated potassium channel subunit beta-2 (Rattus norvegicus) (UniProt P62483); experiment: KvBeta positive modulators, primary screen, biochemical, NADPH fluorescence (AID 623;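 active = NADPH fluorescence slope more negative than the mean of all samples by about 3 SD, 99.7% confidence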;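 note: fluorescence intensity change per second fitted from 20 to 320 s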); details: Recombinant KvBeta, NADPH fluorescence decrease slope, 10 min; at 10 µM; stronger effect = lower value
[6] = molecular target: Alpha-2C adrenergic receptor (Homo sapiens) (UniProt P18825); experiment: modulators of alpha2C/GIRK thallium flux, primary screen, cell-based, HEK293 alpha2C/GIRK1/2 (AID 624;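 active = fluorescence slope after compound addition differing from the mean of all screened samples at 99.7% confidence, in either direction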;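 note: slope of fluorescence ratio to pre-addition baseline per second over 15 to 24 s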); details: thallium flux BTC fluorescence, at 10 µM, actives lie on both sides
[7] = inhibitors of Sendai virus-induced IRF3 signaling, primary screen, TLR/RLR signaling modifier project, cell-based, Sendai virus stimulus, luciferase, 10K MLSCN set (AID 602276;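 active = inhibition at or above 50% at 10 µM; inactive = inhibition below 50%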;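 note: firefly luciferase from ISG56 promoter only with Renilla not read in this screen; 0% = Sendai virus plus DMSO and 100% = medium plus DMSO without virus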); details: HEK293 RL24 IRF3 luciferase reporter, at 10 µM, stronger effect = higher value
[8] = inhibitors of poly I:C-induced TLR3 signaling, primary screen, cell-based, poly I:C stimulus, luciferase, 10K MLSCN set (AID 602277); details: HEK293-TLR3 RL24 IRF3 luciferase reporter, at 10 µM, stronger effect = higher value

Sequence of Voltage-gated potassium channel subunit beta-2 (Rattus norvegicus) (P62483 whole entry, looked up): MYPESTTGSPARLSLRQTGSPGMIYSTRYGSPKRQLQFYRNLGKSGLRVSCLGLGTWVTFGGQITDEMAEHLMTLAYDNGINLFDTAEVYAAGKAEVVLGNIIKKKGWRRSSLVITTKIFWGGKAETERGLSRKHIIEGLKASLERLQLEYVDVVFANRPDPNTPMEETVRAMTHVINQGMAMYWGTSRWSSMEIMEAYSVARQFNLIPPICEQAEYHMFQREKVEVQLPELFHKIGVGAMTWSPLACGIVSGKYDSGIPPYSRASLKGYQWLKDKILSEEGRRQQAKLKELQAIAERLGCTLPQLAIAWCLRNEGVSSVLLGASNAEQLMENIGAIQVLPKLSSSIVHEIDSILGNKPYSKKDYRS
Sequence of Alpha-2C adrenergic receptor (Homo sapiens) (P18825 whole entry, looked up): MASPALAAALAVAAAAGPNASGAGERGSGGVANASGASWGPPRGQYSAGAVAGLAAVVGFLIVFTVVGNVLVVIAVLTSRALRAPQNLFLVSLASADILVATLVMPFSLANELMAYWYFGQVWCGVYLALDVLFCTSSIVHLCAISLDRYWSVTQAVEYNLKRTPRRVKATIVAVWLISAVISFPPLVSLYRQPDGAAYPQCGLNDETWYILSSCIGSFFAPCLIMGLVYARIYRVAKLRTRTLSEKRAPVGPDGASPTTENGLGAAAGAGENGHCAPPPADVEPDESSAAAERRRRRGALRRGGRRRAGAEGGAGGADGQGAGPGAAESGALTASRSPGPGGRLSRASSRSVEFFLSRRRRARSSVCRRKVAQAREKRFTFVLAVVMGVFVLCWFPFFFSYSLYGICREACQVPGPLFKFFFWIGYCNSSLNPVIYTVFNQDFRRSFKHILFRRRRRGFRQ

Row | Compound | cell count [1] | inhibition [1] | inhibition of aggregation [2] | nuclei count [2] | inhibition [3] | nuclei count [3] | fluorescence slope [4] | NADPH fluorescence slope [5] | slope [6] | inhibition [7] | inhibition [8]
1 | COc1cccc(C(=O)NC2=NCCS2)c1 | 400 | -13.2% (inactive) | 29.5% (inactive) | 71.6% | -56.9% (inactive) | 131% | -0.496 (inactive) | -3.2e-05 (inactive) | 0.00469 (inactive) | -13.2% (inactive) | -61.5% (inactive)
2 | Cc1nnc(SCC(=O)NCc2ccccc2)s1 | 513 | -11.9% (inactive) | 27.7% (inactive) | 78.7% | 10.5% (inactive) | 120% | -0.447 (inactive) | -2.7e-05 (inactive) | 0.00344 (inactive) | 1.7% (inactive) | 30.9% (inactive)
3 | CS(=O)(=O)N(CC(=O)NCc1ccncc1)Cc1ccc(Cl)cc1 | 614 | 8.7% (inactive) | -13.4% (inactive) | 107% | -83.3% (inactive) | 121% | -0.471 (inactive) | -1.2e-06 (inactive) | 0.00437 (inactive) | 17.3% (inactive) | 18% (inactive)
4 | COCCn1c(=N)c(C(=O)NCCc2ccccc2)cc2c(=O)n3cccc(C)c3nc21 | 388 | 4.3% (inactive) | -22.7% (inactive) | 102% | -75.7% (inactive) | 117% | -0.0609 (inactive) | 4.2e-06 (inactive) | 0.00428 (inactive) | 9.73% (inactive) | 35.4% (inactive)
5 | CCCN1CCN(C(=O)Cn2c(=O)oc3cc(S(=O)(=O)NCc4ccccc4)ccc32)CC1 | 809 | 1.6% (inactive) | -16.6% (inactive) | 117% | -19.9% (inactive) | 114% | -0.51 (inactive) | -2.7e-05 (inactive) | 0.00639 (inactive) | 8.82% (inactive) | 23.8% (inactive)
6 | CC1CCN(S(=O)(=O)c2cn(CC(=O)N3CCN(C)CC3)c(=O)c3ccccc23)CC1 | 278 | -8.5% (inactive) | -2.7% (inactive) | 91.6% | -28.3% (inactive) | 121% | -0.604 (inactive) | 5.5e-06 (inactive) | 0.00569 (inactive) | 0.28% (inactive) | 17.6% (inactive)
7 | CN(C)C(=O)N1CCCC(C(=O)NCc2ccccc2)C1 (stereo not drawn) | 606 | -3.9% (inactive) | -1.5% (inactive) | 84% | -50.4% (inactive) | 112% | -0.341 (inactive) | -2.4e-05 (inactive) | 0.00548 (inactive) | 40.6% (inactive) | 25.4% (inactive)
8 | COc1cc(OC)cc(-c2nnc(SCC(=O)Nc3cc(C)on3)o2)c1 | 230 | 0.6% (inactive) | 32.6% (inactive) | 77.5% | -264% (inactive) | 111% | -0.347 (inactive) | -2.3e-05 (inactive) | 0.00422 (inactive) | 7.23% (inactive) | 31.7% (inactive)
9 | CCOC(=O)c1sc2nc(N3CCCC3)c3c(c2c1N)CC(C)(C)OC3 | 410 | 2.7% (inactive) | -0.3% (inactive) | 105% | -22.4% (inactive) | 103% | -0.302 (inactive) | -1.6e-05 (inactive) | 0.0041 (inactive) | -5.95% (inactive) | 2.54% (inactive)
10 | O=C(CN(c1ccc(F)cc1)S(=O)(=O)c1ccc2c(c1)OCCO2)Nc1ccc2c(c1)OCO2 | 795 | -6.1% (inactive) | -28.9% (inactive) | 105% | -49.1% (inactive) | 114% | -0.485 (inactive) | -3.3e-05 (inactive) | 0.00328 (inactive) | 16.4% (inactive) | 16.1% (inactive)
11 | O=C(NC1CCCC1)c1ccc2nc[nH]c2c1 | 427 | 10.2% (inactive) | 0.8% (inactive) | 101% | -41.4% (inactive) | 114% | -0.62 (inactive) | -3.9e-06 (inactive) | 0.00786 (inactive) | 9.91% (inactive) | 13.1% (inactive)
12 | O=C(NCCCN1CCOCC1)c1ccc(CS(=O)(=O)c2c(Cl)cccc2Cl)o1 | 440 | 0.9% (inactive) | -10.5% (inactive) | 98.2% | -46.8% (inactive) | 103% | -0.458 (inactive) | 2.8e-05 (inactive) | 0.00463 (inactive) | -8.21% (inactive) | 6.97% (inactive)
13 | CCOC(=O)CSc1nnc(NCC(=O)OC(C)C)c(=O)[nH]1 | 634 | 7.2% (inactive) | 3.7% (inactive) | 100% | -81.4% (inactive) | 144% | -0.573 (inactive) | 3.9e-05 (inactive) | 0.00694 (inactive) | 9.31% (inactive) | 3.05% (inactive)
14 | CCCCn1nnc(NC(=O)c2cc3ccccc3o2)n1 | 615 | 2.2% (inactive) | 3.5% (inactive) | 106% | -13.4% (inactive) | 90.8% | -0.468 (inactive) | 1.2e-05 (inactive) | 0.00257 (inactive) | -19% (inactive) | -27.4% (inactive)
15 | O=C(Nc1ccc(N2CCOCC2)c(Cl)c1)c1ccc(Br)o1 | 708 | 8.2% (inactive) | 4.4% (inactive) | 103% | -109% (inactive) | 104% | -0.497 (inactive) | -0.000111 (inactive) | 0.00715 (inactive) | -54.1% (inactive) | -162% (inactive)
16 | Cn1c(SCC(=O)Nc2ccc3c(c2)OCO3)nnc1-c1cnccn1 | 656 | 6.5% (inactive) | 3.7% (inactive) | 94.2% | 46.9% (inactive) | 91.7% | -0.366 (inactive) | -5.5e-05 (inactive) | 0.00395 (inactive) | 12.5% (inactive) | 24.2% (inactive)
17 | CCc1nnc(NC(=O)NCN2C(=O)C3C4C=CC(C4)C3C2=O)s1 (stereo not drawn) | 303 | 4.3% (inactive) | 3.2% (inactive) | 92.9% | -28.4% (inactive) | 96.4% | -0.458 (inactive) | -0.000309 (inactive) | 0.00673 (inactive) | 7.26% (inactive) | 12.4% (inactive)
18 | COc1ccc(OC)c(C(=O)c2coc3ccc(O)c(CN4CCOCC4)c23)c1 | 282 | 2.9% (inactive) | -12.4% (inactive) | 120% | -28.2% (inactive) | 109% | -0.561 (inactive) | -9.1e-06 (inactive) | 0.00423 (inactive) | 6.31% (inactive) | 23% (inactive)
19 | CS(=O)(=O)C1=C(O)C(=O)N(c2ccccc2)C1c1ccccc1 (stereo not drawn) | 415 | -6% (inactive) | -10.4% (inactive) | 103% | -41.9% (inactive) | 132% | -0.439 (inactive) | 1.7e-05 (inactive) | 0.00632 (inactive) | -1.92% (inactive) | 26.4% (inactive)
20 | Cc1nc2ccccc2c2oc(C(=O)NCCN3CCCCC3C)cc12 (stereo not drawn) | 558 | 5.4% (inactive) | 15.4% (inactive) | 87.5% | -1.3% (inactive) | 120% | -0.614 (inactive) | -3.9e-05 (inactive) | 0.00617 (inactive) | 7.56% (inactive) | 66.5% (active)
21 | COc1ccc(OC)c(-c2cc(C(=O)NCc3cccs3)no2)c1 | 248 | 1.3% (inactive) | 29.5% (inactive) | 101% | -23.8% (inactive) | 124% | -0.487 (inactive) | -5.5e-06 (inactive) | 0.00616 (inactive) | 3.16% (inactive) | 32% (inactive)
22 | COc1cc2[nH]c(=O)c(C(=O)NCCCN3CCCCC3)c(O)c2cc1OC | 637 | -24.5% (inactive) | 6.2% (inactive) | 98.3% | 15.9% (inactive) | 108% | -0.583 (inactive) | -5.3e-05 (inactive) | 0.00574 (inactive) | -5.59% (inactive) | -9.38% (inactive)
23 | Cc1cc(C(=O)COC(=O)C2COc3ccccc3O2)c(C)n1CC1CCCO1 (stereo not drawn) | 460 | 0.5% (inactive) | 19.3% (inactive) | 81.4% | -126% (inactive) | 119% | -0.373 (inactive) | -4.2e-05 (inactive) | 0.00612 (inactive) | 6.89% (inactive) | 22.4% (inactive)
24 | Cc1ccc(C)c(S(=O)(=O)C(C#N)c2nc3ccccc3nc2N2CC(C)OC(C)C2)c1 (stereo not drawn) | 358 | -4.1% (inactive) | -3.8% (inactive) | 103% | -84.3% (inactive) | 125% | -0.494 (inactive) | -1.6e-06 (inactive) | 0.00382 (inactive) | 32.7% (inactive) | 2.87% (inactive)
25 | O=C(CN1C(=O)CCSc2ccccc21)Nc1ccccc1 | 854 | -4.1% (inactive) | -19.8% (inactive) | 105% | -140% (inactive) | 113% | -0.447 (inactive) | -0.000395 (inactive) | 0.00731 (inactive) | -3.3% (inactive) | 7.46% (inactive)
26 | N#CC1=C(SCC(=O)c2cc3ccccc3oc2=O)NC(=O)C(C#N)C12CCCC2 (stereo not drawn) | 639 | -36.2% (inactive) | 14.2% (inactive) | 104% | -47.7% (inactive) | 123% | -0.493 (inactive) | -5.2e-05 (inactive) | 0.00421 (inactive) | 23% (inactive) | 31.4% (inactive)
27 | O=C(Cn1c(=O)oc2ccccc21)Nc1ccc(S(=O)(=O)N2CCCCC2)cc1 | 392 | 0.3% (inactive) | -5.3% (inactive) | 89.6% | -75.3% (inactive) | 126% | -0.504 (inactive) | -2.7e-05 (inactive) | 0.00415 (inactive) | 7.3% (inactive) | 14.4% (inactive)
28 | O=C(CNC(=O)c1cc2ccccc2o1)NCc1cccs1 | 420 | 3.6% (inactive) | -2.1% (inactive) | 107% | -57.3% (inactive) | 112% | -0.469 (inactive) | -1.5e-06 (inactive) | 0.0103 (inactive) | 5.59% (inactive) | 16.2% (inactive)
